# In all, about 2,900 compounds were measured (“NF-kB SEAP reporter activity, fold change vs agonist alone”: median about 0.99, highest 2% from about 2.6 on). The entries come from a sample that favours the highest values as a whole.
# How the values were obtained:
# RAW-Dual [1] = assay: NF-kB SEAP reporter activity, fold change vs agonist alone; cytotoxicity flag (confluency mask): not cytotoxic; higher = enhanced NF-kB activity
# Procedure, shortened: (§1)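 Reporter activity is given as fold change relative to agonist-alone wells. To measure it, 50 nL of library stock was pin-tooled onto RAW-Dual macrophages (50,000 cells/well, DMEM, 384-well plates), a PRR agonist followed 1 h later, and cells stayed at 37 °C, 5% CO2. Twenty hours on, supernatant was assayed for IRF (QuantiLuc luminescence) and NF-κB (QuantiBlue, 620 nm absorbance), and wells under 70% of agonist-control IncuCyte confluency in both mask sets were marked cytotoxic.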
# RAW-Dual [2] = assay: NF-kB SEAP reporter activity, fold change vs agonist alone; higher = enhanced NF-kB activity
# Procedure, shortened: as §1
# RAW-Dual [3] = assay: NF-kB SEAP reporter activity, fold change vs agonist alone; cytotoxicity flag (confluency mask): cytotoxic (confluency <70% of control); higher = enhanced NF-kB activity
# Procedure, shortened: as §1
# [4] = agonist: ODN 1826 (TLR9) 0.5 ug/mL
# [5] = agonist: Pam2CSK4 (TLR2/6) 0.1 ug/mL
# [6] = agonist: Pam3CSK4 (TLR2/1) 0.1 ug/mL
# [7] = library stock concentration (final ~1000-fold dilution): 10 mM, cytotoxicity flag (confluency mask): not cytotoxic, agonist: Imiquimod (TLR7) […]
# [8] = library stock concentration (final ~1000-fold dilution): 10 mM, cytotoxicity flag (confluency mask): not cytotoxic, agonist: MPLA (TLR4) […]
# [9] = library stock concentration (final ~1000-fold dilution): 10 mM, cytotoxicity flag (confluency mask): cytotoxic (confluency <70% of control), agonist: Imiquimod (TLR7) […]
# [10] = library stock concentration (final ~1000-fold dilution): 10 mM, cytotoxicity flag (confluency mask): cytotoxic (confluency <70% of control), agonist: MPLA (TLR4) […]
smiles,measurement,setting,value
COC(=O)NC(C(=O)N1CCCC1c1ncc(-c2ccc(-c3ccc(-c4cnc(C5CCCN5C(=O)C(NC(=O)OC)C(C)C)[nH]4)cc3)cc2)[nH]1)C(C)C (stereo unspecified) (library stock concentration (final ~1000-fold dilution): 10 mM),NF-kB SEAP reporter activity,RAW-Dual [1]; agonist: LPS (TLR4) 0.1 ug/mL,1.88
same,NF-kB SEAP reporter activity,RAW-Dual [1]; [4],0.935
same,NF-kB SEAP reporter activity,RAW-Dual [1]; [5],0.867
same,NF-kB SEAP reporter activity,RAW-Dual [1]; [6],0.8
COC(=O)NC(C(=O)N1CCCC1c1ncc(-c2ccc(-c3ccc(-c4cnc(C5CCCN5C(=O)C(NC(=O)OC)C(C)C)[nH]4)cc3)cc2)[nH]1)C(C)C (stereo unspecified),NF-kB SEAP reporter activity,RAW-Dual [2]; [7],1.24
same,NF-kB SEAP reporter activity,RAW-Dual [2]; [8],1.31
Cc1n[nH]c2ncc(C(=O)N3CCCC3c3ccc(Cl)cc3)cc12 (stereo unspecified) (library stock concentration (final ~1000-fold dilution): 10 mM),NF-kB SEAP reporter activity,RAW-Dual [1]; agonist: LPS (TLR4) 0.1 ug/mL,2.51
same,NF-kB SEAP reporter activity,RAW-Dual [1]; [4],2.07
same,NF-kB SEAP reporter activity,RAW-Dual [1]; [5],1.61
same,NF-kB SEAP reporter activity,RAW-Dual [1]; [6],2.59
Cc1n[nH]c2ncc(C(=O)N3CCCC3c3ccc(Cl)cc3)cc12 (stereo unspecified),NF-kB SEAP reporter activity,RAW-Dual [2]; [7],1.44
same,NF-kB SEAP reporter activity,RAW-Dual [2]; [8],1.77
Cn1ncc(Cl)c1-c1cc(C(=O)NC(CN)Cc2cccc(F)c2)sc1Cl (stereo unspecified) (library stock concentration (final ~1000-fold dilution): 10 mM),NF-kB SEAP reporter activity,RAW-Dual [1]; agonist: LPS (TLR4) 0.1 ug/mL,1.53
same,NF-kB SEAP reporter activity,RAW-Dual [1]; [4],1.27
same,NF-kB SEAP reporter activity,RAW-Dual [1]; [5],1
same,NF-kB SEAP reporter activity,RAW-Dual [1]; [6],1.15
Cn1ncc(Cl)c1-c1cc(C(=O)NC(CN)Cc2cccc(F)c2)sc1Cl (stereo unspecified),NF-kB SEAP reporter activity,RAW-Dual [2]; [7],1.39
same,NF-kB SEAP reporter activity,RAW-Dual [2]; [8],1.77
CCCC(NC(=O)C1C2CCCC2CN1C(=O)C(NC(=O)C(NC(=O)c1cnccn1)C1CCCCC1)C(C)(C)C)C(=O)C(=O)NC1CC1 (stereo unspecified) (library stock concentration (final ~1000-fold dilution): 10 mM),NF-kB SEAP reporter activity,RAW-Dual [1]; agonist: LPS (TLR4) 0.1 ug/mL,1.3
same,NF-kB SEAP reporter activity,RAW-Dual [1]; [4],0.887
same,NF-kB SEAP reporter activity,RAW-Dual [1]; [5],0.68
same,NF-kB SEAP reporter activity,RAW-Dual [1]; [6],0.601
CCCC(NC(=O)C1C2CCCC2CN1C(=O)C(NC(=O)C(NC(=O)c1cnccn1)C1CCCCC1)C(C)(C)C)C(=O)C(=O)NC1CC1 (stereo unspecified),NF-kB SEAP reporter activity,RAW-Dual [2]; [7],0.65
same,NF-kB SEAP reporter activity,RAW-Dual [2]; [8],1.02
Nc1nc(F)nc2c1ncn2C1OC(CO)C(O)C1O (stereo unspecified),NF-kB SEAP reporter activity,RAW-Dual [2]; [7],0.92
same,NF-kB SEAP reporter activity,RAW-Dual [2]; [8],0.844
Nc1nc(F)nc2c1ncn2C1OC(CO)C(O)C1O (stereo unspecified) (library stock concentration (final ~1000-fold dilution): 10 mM),NF-kB SEAP reporter activity,RAW-Dual [1]; agonist: LPS (TLR4) 0.1 ug/mL,1.1
same,NF-kB SEAP reporter activity,RAW-Dual [1]; [4],1.03
same,NF-kB SEAP reporter activity,RAW-Dual [1]; [5],1.06
same,NF-kB SEAP reporter activity,RAW-Dual [1]; [6],1.22
CC(C)CC(NC(=O)C(CCc1ccccc1)NC(=O)CN1CCOCC1)C(=O)NC(Cc1ccccc1)C(=O)NC(CC(C)C)C(=O)C1(C)CO1 (stereo unspecified) (library stock concentration (final ~1000-fold dilution): 10 mM),NF-kB SEAP reporter activity,RAW-Dual [1]; agonist: LPS (TLR4) 0.1 ug/mL,0.318
same,NF-kB SEAP reporter activity,RAW-Dual [1]; [4],1.18
same,NF-kB SEAP reporter activity,RAW-Dual [1]; [5],0.683
same,NF-kB SEAP reporter activity,RAW-Dual [1]; [6],0.456
CC(C)CC(NC(=O)C(CCc1ccccc1)NC(=O)CN1CCOCC1)C(=O)NC(Cc1ccccc1)C(=O)NC(CC(C)C)C(=O)C1(C)CO1 (stereo unspecified),NF-kB SEAP reporter activity,RAW-Dual [2]; [7],2.33
same,NF-kB SEAP reporter activity,RAW-Dual [2]; [8],0.832
CCc1c(N(CC)C2CCOCC2)cc2oc(C3CCN(C(C)C)CC3)cc2c1C(=O)NCc1c(C)cc(C)[nH]c1=O (library stock concentration (final ~1000-fold dilution): 10 mM),NF-kB SEAP reporter activity,RAW-Dual [1]; agonist: LPS (TLR4) 0.1 ug/mL,1.13
same,NF-kB SEAP reporter activity,RAW-Dual [1]; [4],0.983
same,NF-kB SEAP reporter activity,RAW-Dual [1]; [5],1.04
same,NF-kB SEAP reporter activity,RAW-Dual [1]; [6],0.941
CCc1c(N(CC)C2CCOCC2)cc2oc(C3CCN(C(C)C)CC3)cc2c1C(=O)NCc1c(C)cc(C)[nH]c1=O,NF-kB SEAP reporter activity,RAW-Dual [2]; [7],1.34
same,NF-kB SEAP reporter activity,RAW-Dual [2]; [8],1.04
COCC(NC(=O)c1cnc(C)s1)C(=O)NC(COC)C(=O)NC(Cc1ccccc1)C(=O)C1(C)CO1 (stereo unspecified) (library stock concentration (final ~1000-fold dilution): 10 mM),NF-kB SEAP reporter activity,RAW-Dual [1]; agonist: LPS (TLR4) 0.1 ug/mL,0.377
same,NF-kB SEAP reporter activity,RAW-Dual [1]; [4],1.25
same,NF-kB SEAP reporter activity,RAW-Dual [1]; [5],0.279
same,NF-kB SEAP reporter activity,RAW-Dual [1]; [6],0.692
COCC(NC(=O)c1cnc(C)s1)C(=O)NC(COC)C(=O)NC(Cc1ccccc1)C(=O)C1(C)CO1 (stereo unspecified),NF-kB SEAP reporter activity,RAW-Dual [2]; [7],2.34
same,NF-kB SEAP reporter activity,RAW-Dual [2]; [8],1.21
CC(C)(O)CNc1ncc(-c2ccnc(Nc3ccncc3)n2)c(CC2CC2)n1 (library stock concentration (final ~1000-fold dilution): 10 mM),NF-kB SEAP reporter activity,RAW-Dual [1]; agonist: LPS (TLR4) 0.1 ug/mL,4.13
same,NF-kB SEAP reporter activity,RAW-Dual [1]; [4],0.366
same,NF-kB SEAP reporter activity,RAW-Dual [1]; [5],0.814
same,NF-kB SEAP reporter activity,RAW-Dual [1]; [6],1.66
COc1cc(N2CCN(C)CC2)ccc1Nc1nccc(-c2cn(C)c3cnccc23)n1 (library stock concentration (final ~1000-fold dilution): 10 mM),NF-kB SEAP reporter activity,RAW-Dual [1]; agonist: LPS (TLR4) 0.1 ug/mL,1.02
same,NF-kB SEAP reporter activity,RAW-Dual [1]; [4],0.192
same,NF-kB SEAP reporter activity,RAW-Dual [1]; [5],1.14
same,NF-kB SEAP reporter activity,RAW-Dual [1]; [6],1.44
CC(C)(O)CNc1ncc(-c2ccnc(Nc3ccnc(Cl)c3)n2)c(CC2CC2)n1 (library stock concentration (final ~1000-fold dilution): 10 mM),NF-kB SEAP reporter activity,RAW-Dual [1]; agonist: LPS (TLR4) 0.1 ug/mL,5.81
same,NF-kB SEAP reporter activity,RAW-Dual [1]; [4],0.935
same,NF-kB SEAP reporter activity,RAW-Dual [1]; [5],1.41
same,NF-kB SEAP reporter activity,RAW-Dual [1]; [6],1.8
Nc1ncc(-c2ccnc(Nc3ccncc3)n2)c(CC2CC2)n1 (library stock concentration (final ~1000-fold dilution): 10 mM),NF-kB SEAP reporter activity,RAW-Dual [3]; agonist: LPS (TLR4) 0.1 ug/mL,4.89
same,NF-kB SEAP reporter activity,RAW-Dual [3]; [4],0.424
same,NF-kB SEAP reporter activity,RAW-Dual [3]; [5],0.975
same,NF-kB SEAP reporter activity,RAW-Dual [3]; [6],1.51
Cc1nc(N)sc1-c1ccnc(Nc2ccc(N3CCOCC3)cc2)n1 (library stock concentration (final ~1000-fold dilution): 10 mM),NF-kB SEAP reporter activity,RAW-Dual [1]; agonist: LPS (TLR4) 0.1 ug/mL,0.713
same,NF-kB SEAP reporter activity,RAW-Dual [1]; [4],0.256
same,NF-kB SEAP reporter activity,RAW-Dual [1]; [5],0.401
same,NF-kB SEAP reporter activity,RAW-Dual [1]; [6],0.522
CC(C)(O)CNc1nc(Nc2ccnc(C(F)(F)F)c2)nc(-c2cccc(C(F)(F)F)n2)n1,NF-kB SEAP reporter activity,RAW-Dual [2]; [7],1.19
same,NF-kB SEAP reporter activity,RAW-Dual [2]; [8],1.28
CC(C)(O)CNc1nc(Nc2ccnc(C(F)(F)F)c2)nc(-c2cccc(C(F)(F)F)n2)n1 (library stock concentration (final ~1000-fold dilution): 10 mM),NF-kB SEAP reporter activity,RAW-Dual [1]; agonist: LPS (TLR4) 0.1 ug/mL,1.51
same,NF-kB SEAP reporter activity,RAW-Dual [1]; [4],1.61
same,NF-kB SEAP reporter activity,RAW-Dual [1]; [5],1.09
same,NF-kB SEAP reporter activity,RAW-Dual [1]; [6],1.59
CC(C)(O)CNc1ncc(-c2ccnc(Nc3ccnc(Cl)c3)n2)c(CC2CC2)n1,NF-kB SEAP reporter activity,RAW-Dual [2]; [7],0.784
same,NF-kB SEAP reporter activity,RAW-Dual [2]; [8],2.07
COc1cc(N2CCN(C)CC2)ccc1Nc1nccc(-c2cn(C)c3cnccc23)n1,NF-kB SEAP reporter activity,RAW-Dual [2]; [7],0.285
same,NF-kB SEAP reporter activity,RAW-Dual [2]; [8],1.58
Cc1nc(N)sc1-c1ccnc(Nc2ccc(N3CCOCC3)cc2)n1,NF-kB SEAP reporter activity,RAW-Dual [2]; [7],0.996
same,NF-kB SEAP reporter activity,RAW-Dual [2]; [8],1.39
CC(C)(O)CNc1ncc(-c2ccnc(Nc3ccncc3)n2)c(CC2CC2)n1,NF-kB SEAP reporter activity,RAW-Dual [2]; [7],0.914
same,NF-kB SEAP reporter activity,RAW-Dual [2]; [8],2.18
Nc1ncc(-c2ccnc(Nc3ccncc3)n2)c(CC2CC2)n1,NF-kB SEAP reporter activity,RAW-Dual [2]; [9],0.641
same,NF-kB SEAP reporter activity,RAW-Dual [2]; [10],2.13
CCNC1CC(C)S(=O)(=O)c2sc(S(N)(=O)=O)cc21.Cl (stereo unspecified),NF-kB SEAP reporter activity,"RAW-Dual [2]; library stock concentration (final ~1000-fold dilution): 10 mM water, cytotoxicity flag (confluency mask): not cytotoxic, agonist: Imiquimod (TLR7) […]",0.908
same,NF-kB SEAP reporter activity,"RAW-Dual [2]; library stock concentration (final ~1000-fold dilution): 10 mM water, cytotoxicity flag (confluency mask): not cytotoxic, agonist: MPLA (TLR4) […]",0.982
CCNC1CC(C)S(=O)(=O)c2sc(S(N)(=O)=O)cc21.Cl (stereo unspecified) (library stock concentration (final ~1000-fold dilution): 10 mM water),NF-kB SEAP reporter activity,RAW-Dual [1]; agonist: LPS (TLR4) 0.1 ug/mL,1.49
same,NF-kB SEAP reporter activity,RAW-Dual [1]; [4],1.13
same,NF-kB SEAP reporter activity,RAW-Dual [1]; [5],1.09
same,NF-kB SEAP reporter activity,RAW-Dual [1]; [6],0.997
CCc1ccc(OCc2ccccc2C(=O)Nc2ccc3nc(C)cc(N)c3c2)cc1.Cl (library stock concentration (final ~1000-fold dilution): 10 mM),NF-kB SEAP reporter activity,RAW-Dual [3]; agonist: LPS (TLR4) 0.1 ug/mL,0.212
same,NF-kB SEAP reporter activity,RAW-Dual [3]; [4],0.198
same,NF-kB SEAP reporter activity,RAW-Dual [3]; [5],0.0939
same,NF-kB SEAP reporter activity,RAW-Dual [3]; [6],0.336
CCc1ccc(OCc2ccccc2C(=O)Nc2ccc3nc(C)cc(N)c3c2)cc1.Cl,NF-kB SEAP reporter activity,RAW-Dual [2]; [9],0.265
same,NF-kB SEAP reporter activity,RAW-Dual [2]; [10],0.216

# — the supplement of paper PMC10037445
